Data on 14 compounds can be found in PubChem BioAssay.

The structures appear in SMILES notation. Values joined by “and” are separate entries in the source; they are usually repeats but may differ in a detail not shown here. Equal values may be shown once. Active and inactive are the calls of the source. Unless noted, no rule for the calls is given here.

A short description of experiment [1]: compounds altering circadian rhythm period length – cell-based, LOPAC library, luminescence reporter (AID 2774).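 Also: values are relative to mean of DMSO wells on each plate.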 The conditions noted are these: circadian reporter cells, at 7 µM, actives lie on both sides.
Experiment [2] deals with Hepatitis C virus NS3 helicase. The experiment can be described thus: blockers of NS3h binding to ssDNA – biochemical, fluorescence polarization, LOPAC1280 library, primary screen (AID 687035; in the data active = inhibition above about 37%). The conditions noted are these: Purified HCV NS3 helicase, Cy5-dT15 ssDNA binding fluorescence polarization; stronger effect = higher value; concentration not given here. On the technique in general: Fluorescence polarisation rises when a labelled molecule tumbles more slowly, as on binding a larger partner.

The nature of experiment [3]: compounds altering Cy5-DNA-NS3h complex signal – biochemical, LOPAC1280, artefact control for HCV NS3 helicase inhibitor project (AID 687037). The conditions noted are these: Cy5-DNA-NS3h complex fluorescence interference counterscreen. For orientation: A counterscreen serves to expose hits that act by an unwanted route or on another target.
In experiment [4] the test system is Aerobactin synthetase IucA (Klebsiella pneumoniae). The experiment can be described thus: inhibition of K. pneumoniae IucA enzyme – biochemical, Tocris library, absorbance (AID 1345561).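 Also: 100% = enzyme without compound and 0% = no enzyme.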 The conditions noted are these: purified IucA enzyme assay, absorbance (OD) read-out; stronger effect = lower value;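 tested at 8 µM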.
A short description of experiment [5]: viability loss with induced miR-34 in A549 – imaging, A549 dox-inducible miR-34, nuclei and caspase counts, primary screen (AID 1347080;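 active = compounds whose cell count with miR-34 switched on is under 0.7 times the count with it off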). The conditions noted are these: A549 miR-34 inducible, Hoechst nuclei count, 48 h.
A short description of experiment [6]: blockers of cellular phospholipid synthesis – cell-based, LOPAC library, screen 4, primary screen (AID 1347384). The conditions noted are these: animal cells, phospholipid biosynthesis inhibition screen; at 10 µM.
A short description of experiment [7]: galactose survival enhancers in mitochondrial complex I cybrids – cell-based, galactose medium, ATP luminescence, primary screen (AID 1645843;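 active = z-score of at least 1.8 in each of two replicates, scored against plate mean and spread of sample wells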;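 also: positive z means more ATP and so rescue of galactose-driven cybrid death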). The conditions noted are these: complex I mutant cybrid cells, 72 h, stronger effect = higher value.
The mark [8] stands for this setting: stronger effect = lower value, cell number ratio, induced over uninduced.
The mark [9] stands for this setting: measured here: relative caspase fold change +Dox/-Dox.
Setting [10] is: measured here: total cells with miR-34 induction, stronger effect = lower value.
[11] abbreviates: measured here: total cells without miR-34 induction.

Turning to `NC[C@@H]1O[C@H](C23CC4CC(CC(C4)C2)C3)Cc2c1ccc(O)c2O`, the period change in experiment [1] was 0.01 h (inactive). For the same compound, the inhibition (in general, the drop in the measured response relative to a control, in per cent) in experiment [2] is -3% (inactive). In addition, the fluorescence ratio (interference) in experiment [3] was 0.9 (inactive). In addition, the remaining activity (usually the signal under treatment as a percentage of the control signal) in experiment [4] was 123% (inactive). The fold change in experiment [5] (setting [8]) is 1.09 (inactive) and 0.908 (inactive); in experiment [5] (setting [9]), 1.75 and 0.979. The cell count in experiment [5] (setting [10]) was 4260 and 7980; in experiment [5] (setting [11]) it was 3890 and 8790. The compound was classed as inactive in experiment [6]. The z-score in experiment [7] was -1.5 (inactive) and -0.775 (inactive).
For `CCCN(CC1CC1)c1nc(C)nc(Nc2c(Cl)cc(Cl)cc2Cl)c1Cl`, the period change in experiment [1] is 0.125 h (inactive). Further, the inhibition in experiment [2] was -2% (inactive). Moreover, the fluorescence ratio (interference) in experiment [3] is 1 (inactive). Moreover, in experiment [4], the remaining activity was 116% (inactive). Besides, the fold change in experiment [5] (setting [8]) is 1.08 (inactive) and 0.941 (inactive); in experiment [5] (setting [9]) it was 0.691 and 0.818. Also, the cell count in experiment [5] (setting [10]) was 9180 and 7650; in experiment [5] (setting [11]) it was 8510 and 8120. Further, the compound was called inactive in experiment [6]. Besides, the z-score in experiment [7] is -1.02 (inactive) and -0.83 (inactive).
As for `CC[C@H](NC(=O)c1c(C)c(-c2ccccc2)nc2ccccc12)c1ccccc1`, the period change in experiment [1] is 0.09 h (inactive). In addition, in experiment [2], the inhibition is 1% (inactive). Further, the fluorescence ratio (interference) in experiment [3] is 1 (inactive). Further, the remaining activity in experiment [4] was 110% (inactive). Also, the fold change was 1.28 (inactive) and 0.912 (inactive) in experiment [5] (setting [8]); 1.6 and 0.801 in experiment [5] (setting [9]). Besides, the cell count in experiment [5] (setting [10]) is 6890 and 7500; in experiment [5] (setting [11]) it was 5390 and 8230. For the same compound, the compound was classed as inactive in experiment [6]. Also, in experiment [7], the z-score was 1.77 (inactive) and 1.96 (inactive).
Take `Clc1ccc(N2CCN(Cc3c[nH]c4ncccc34)CC2)cc1`: in experiment [1], the period change was 0.105 h (inactive). The inhibition in experiment [2] was 12% (inactive). Besides, the fluorescence ratio (interference) in experiment [3] was 1 (inactive). In addition, the remaining activity in experiment [4] was 95.2% (inactive). Also, the fold change was 1.07 (inactive) and 0.896 (inactive) in experiment [5] (setting [8]); 0.721 and 0.794 in experiment [5] (setting [9]). The cell count in experiment [5] (setting [10]) is 9090 and 6380; in experiment [5] (setting [11]) it was 8470 and 7120. The outcome in experiment [6] was inactive. The z-score in experiment [7] was -0.965 (inactive) and -1.05 (inactive).
With `CN=c1nc(-c2ccccc2)n(-c2ccccc2)s1`, the period change in experiment [1] was -0.055 h (inactive). Moreover, the inhibition in experiment [2] was 8% (inactive). Besides, the fluorescence ratio (interference) in experiment [3] was 1 (inactive). The remaining activity in experiment [4] was 118% (inactive). Moreover, the fold change in experiment [5] (setting [8]) is 0.91 (inactive) and 0.922 (inactive); in experiment [5] (setting [9]), 1.06 and 0.764. Besides, the cell count is 3550 and 4090 in experiment [5] (setting [10]); 3900 and 4440 in experiment [5] (setting [11]). For the same compound, in experiment [6], the outcome was inactive. For the same compound, the z-score in experiment [7] is -1.38 (inactive) and -0.73 (inactive).
`O=C(O)c1cc(=O)c2c(Cl)cc(Cl)cc2[nH]1`: the period change in experiment [1] was -0.065 h (inactive). The inhibition in experiment [2] is -1% (inactive). Further, in experiment [3], the fluorescence ratio (interference) is 1 (inactive). In addition, the remaining activity in experiment [4] is 90.4% (inactive). The fold change is 0.981 (inactive) and 0.957 (inactive) in experiment [5] (setting [8]); 0.527 and 0.88 in experiment [5] (setting [9]). For the same compound, the cell count in experiment [5] (setting [10]) is 10000 and 8540; in experiment [5] (setting [11]) it was 10200 and 8930. For the same compound, the compound was called inactive in experiment [6]. Also, the z-score in experiment [7] was 0.135 (inactive) and -0.315 (inactive).
As for `CC1CCN(CC[C@H]2CCCN2S(=O)(=O)c2cccc(O)c2)CC1`, the period change in experiment [1] is 0.055 h (inactive). In addition, in experiment [2], the inhibition is -3% (inactive). In addition, in experiment [3], the fluorescence ratio (interference) was 1 (inactive). Besides, in experiment [4], the remaining activity was 106% (inactive). Also, the fold change in experiment [5] (setting [8]) was 0.975 (inactive) and 0.908 (inactive); in experiment [5] (setting [9]), 1.72 and 0.97. For the same compound, the cell count in experiment [5] (setting [10]) is 9460 and 8490; in experiment [5] (setting [11]) it was 9700 and 9350. For the same compound, in experiment [6], the result was inactive. Moreover, the z-score in experiment [7] was -0.155 (inactive) and -0.32 (inactive).
For the compound `CC(C)(C)NCC(O)COc1cccc2[nH]c(=O)[nH]c12` (stereo not given), the period change in experiment [1] was -0.075 h (inactive). The inhibition in experiment [2] was -3% (inactive). The fluorescence ratio (interference) in experiment [3] was 1 (inactive). Moreover, the remaining activity in experiment [4] is 89.1% (inactive). The fold change in experiment [5] (setting [8]) was 0.952 (inactive) and 0.913 (inactive); in experiment [5] (setting [9]), 1.58 and 1.07. For the same compound, the cell count was 9940 and 8700 in experiment [5] (setting [10]); 10400 and 9520 in experiment [5] (setting [11]). Further, in experiment [6], the compound was called inactive. Further, the z-score in experiment [7] is 0.24 (inactive) and 0.505 (inactive).
In the case of `CC(C)NC[C@H](O)COc1cccc2[nH]ccc12`, the period change in experiment [1] was 0.125 h (inactive). For the same compound, the inhibition in experiment [2] was -2% (inactive). For the same compound, the fluorescence ratio (interference) in experiment [3] is 1 (inactive). Also, the remaining activity in experiment [4] was 102% (inactive). Besides, the fold change in experiment [5] (setting [8]) is 0.97 (inactive) and 0.927 (inactive); in experiment [5] (setting [9]), 1.45 and 1.12. The cell count is 9970 and 8970 in experiment [5] (setting [10]); 10300 and 9670 in experiment [5] (setting [11]). Moreover, the result in experiment [6] was inactive. In experiment [7], the z-score is -0.095 (inactive) and -0.03 (inactive).
Consider `CCCc1c(-c2ccc(O)cc2)nn(-c2ccc(O)cc2)c1-c1ccc(O)cc1`, for which the period change in experiment [1] is 0.165 h (inactive). The inhibition in experiment [2] is -1% (inactive). Besides, in experiment [3], the fluorescence ratio (interference) was 1 (inactive). Further, the remaining activity in experiment [4] was 109% (inactive). Moreover, the fold change was 1.09 (inactive) and 0.887 (inactive) and 1.03 (inactive) in experiment [5] (setting [8]); 1.1 and 0.322 and 0.755 in experiment [5] (setting [9]). The cell count is 8030 and 5050 and 7250 in experiment [5] (setting [10]); 7380 and 5690 and 7020 in experiment [5] (setting [11]). In experiment [6], the compound was classed as inactive. In addition, in experiment [7], the z-score was 1.27 (inactive) and 1.6 (inactive).
Regarding `N=C(N)SCCc1cnc[nH]1`, the period change in experiment [1] is 0.045 h (inactive). In addition, in experiment [2], the inhibition is -3% (inactive). In addition, the fluorescence ratio (interference) in experiment [3] is 1 (inactive). Also, the remaining activity in experiment [4] is 120% (inactive). Besides, the fold change is 0.923 (inactive) and 0.986 (inactive) in experiment [5] (setting [8]); 1.08 and 0.938 in experiment [5] (setting [9]). For the same compound, the cell count is 8720 and 7870 in experiment [5] (setting [10]); 9460 and 7980 in experiment [5] (setting [11]). For the same compound, in experiment [6], the call was inactive. Also, the z-score in experiment [7] was 0.08 (inactive) and 0.435 (inactive).
With `N#Cc1cc2nc(O)c(O)nc2cc1[N+](=O)[O-]`, in experiment [1], the period change was 0.03 h (inactive). Besides, in experiment [2], the inhibition was -1% (inactive). In experiment [3], the fluorescence ratio (interference) is 1 (inactive). The remaining activity in experiment [4] was 114% (inactive). For the same compound, the fold change in experiment [5] (setting [8]) is 1.02 (inactive) and 0.856 (inactive); in experiment [5] (setting [9]), 1.08 and 1.89. The cell count in experiment [5] (setting [10]) was 9680 and 8420; in experiment [5] (setting [11]), 9500 and 9840. For the same compound, the call in experiment [6] was inactive. Also, the z-score in experiment [7] was 0.385 (inactive) and 0.185 (inactive).
Consider `COc1cc2c(CCNC(C)=O)c[nH]c2cc1Cl`, for which, in experiment [1], the period change was -0.08 h (inactive). Besides, the inhibition in experiment [2] is -1% (inactive). The fluorescence ratio (interference) in experiment [3] is 1 (inactive). Moreover, the remaining activity in experiment [4] was 94.8% (inactive). For the same compound, the fold change is 1.06 (inactive) and 0.902 (inactive) in experiment [5] (setting [8]); 2.61 and 0.855 in experiment [5] (setting [9]). Besides, the cell count in experiment [5] (setting [10]) is 9840 and 8550; in experiment [5] (setting [11]) it was 9250 and 9470. The result in experiment [6] was inactive. Moreover, in experiment [7], the z-score was 0.525 (inactive) and -0.185 (inactive).
In the case of `CC(/C=C/c1cccc(Oc2ccc(F)cc2)c1)N(O)C(N)=O` (stereo not given), the period change in experiment [1] is -0.095 h (inactive). For the same compound, the inhibition in experiment [2] was 0% (inactive). Moreover, in experiment [3], the fluorescence ratio (interference) is 1 (inactive). Further, in experiment [4], the remaining activity was 129% (inactive). Further, the fold change in experiment [5] (setting [8]) was 1.07 (inactive) and 0.882 (inactive) and 0.954 (inactive); in experiment [5] (setting [9]) it was 1.69 and 1.06 and 0.78. In addition, the cell count in experiment [5] (setting [10]) is 8210 and 4190 and 6640; in experiment [5] (setting [11]) it was 7700 and 4750 and 6960. Besides, the outcome in experiment [6] was inactive. The z-score in experiment [7] is -1.33 (inactive) and -0.775 (inactive).
